Test results reported in ChEMBL document CHEMBL1961873, “Compounds: GSK PKIS; Assays: Nanosyn kinase panel” (2012).

Molecular target: Serine/threonine-protein kinase PLK1 (Homo sapiens) (UniProt P53350);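 also: reported value is a mean PLK1 inhibition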
Conditions: at 1 µM

Chain of Serine/threonine-protein kinase PLK1 (Homo sapiens) (P53350 whole entry): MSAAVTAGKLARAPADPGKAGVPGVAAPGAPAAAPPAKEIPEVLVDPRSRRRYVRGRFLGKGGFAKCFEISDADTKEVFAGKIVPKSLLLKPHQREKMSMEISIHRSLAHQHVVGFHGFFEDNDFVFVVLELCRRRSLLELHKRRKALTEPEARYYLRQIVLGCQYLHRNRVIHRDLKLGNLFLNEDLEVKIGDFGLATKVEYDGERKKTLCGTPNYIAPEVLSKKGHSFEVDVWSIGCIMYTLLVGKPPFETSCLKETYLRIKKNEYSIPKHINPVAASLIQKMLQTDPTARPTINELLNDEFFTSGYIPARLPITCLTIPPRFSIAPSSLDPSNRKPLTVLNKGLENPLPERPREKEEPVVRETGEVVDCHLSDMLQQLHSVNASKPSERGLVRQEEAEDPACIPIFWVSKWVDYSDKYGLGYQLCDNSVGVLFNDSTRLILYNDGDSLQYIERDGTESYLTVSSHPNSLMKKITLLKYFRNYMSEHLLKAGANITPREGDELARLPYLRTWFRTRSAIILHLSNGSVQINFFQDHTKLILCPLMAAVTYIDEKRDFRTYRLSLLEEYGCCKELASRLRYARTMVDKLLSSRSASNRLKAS

SMILES | inhibition
NC(=O)c1ccc(Oc2nccc(-c3c(-c4ccc(F)cc4)ncn3C3CCNCC3)n2)cc1 | 9.34%
COc1ccc(-c2ccc3c(NC(=O)C4CC4)n[nH]c3n2)cc1 | 0.74%
Cc1ccc(C(=O)NC2CCC2)cc1-c1ccc(C(=O)NCC2CC2)cc1 | 2.15%
CN(c1ccc(NC(=O)Nc2c(Cl)cccc2Cl)cc1)c1ccnc(Nc2cccc(CS(C)(=O)=O)c2)n1 | 0.37%
O=C(Nc1ccc(Oc2ccc3[nH]c(NC(=O)c4ccccc4)nc3c2)cc1)Nc1cc(C(F)(F)F)ccc1F | 1.84%
Clc1ccc(CNc2nccc(-c3cnn4ncccc34)n2)cc1 | 2.85%
NC(=O)c1cc(-c2ccc(F)cc2)cc(-c2ccncc2)c1N | 2.93%
NS(=O)(=O)c1ccc(Nc2cc(-c3ccc(O)c(F)c3)n[nH]2)cc1 | -3.09%
CCc1nccc2c1nc(-c1nonc1N)n2CC | 1.55%
Fc1ccc(-c2ncn(C3CCNCC3)c2-c2ccnc(Oc3ccc4c(c3)OCO4)n2)cc1 | 3.7%
CS(=O)(=O)CCNCc1cc(-c2cc3c(Nc4ccc(OCc5cccc(F)c5)c(Cl)c4)ncnc3s2)cs1 | 8.12%
CCc1cccc(CC)c1/C=C/c1cncc(C(=O)NC)c1 | 1.99%
COc1ccc(C2=C(N3CCc4ccccc43)C(=O)NC2=O)cc1 | 4.9%
COc1cccc(/C=N/Nc2ncnc3c2cnn3-c2cccc(OC)c2)c1 | 5.49%
N#Cc1ccc(Oc2nccc(-c3c(-c4ccc(F)cc4)ncn3C3CCNCC3)n2)cc1 | 4.75%
O=C(Nc1n[nH]c2cc(-c3ccccc3)ccc12)C1CC1 | 2.83%
FC(F)(F)c1cccc(Nc2nccc(-c3cnn4nc(-c5ccccc5)ccc34)n2)c1 | -0.34%

SMILES | inhibition
COC(=O)Nc1nc2ccc(Sc3ccc(NC(=O)Nc4cc(C(F)(F)F)ccc4F)cc3)cc2[nH]1 | 0.84%
NC(=O)c1cc(-c2ccncc2)cc(-c2ccccc2)c1N | 5.13%
Fc1ccc(-c2ncn(CCCN3CCOCC3)c2-c2ccncc2)cc1 | -0.73%
O=C1Nc2ccccc2/C1=C/Nc1ccc(-n2cncn2)cc1 | 2.82%
CS(=O)(=O)CCNCc1ccc(-c2ccc3ncnc(Nc4ccc(OCc5ccccc5)c(Br)c4)c3c2)o1 | 3.81%
O=C(Nc1n[nH]c2nc(-c3ccc(O)cc3)c(Br)cc12)C1CC1 | 5.59%
CCN(CC)Cc1ccc(Nc2nccc(-c3cnn4ncccc34)n2)cc1 | 8.15%
COc1cc2ncn(-c3cc(OCc4ccccc4C(F)(F)F)c(C(C)=O)s3)c2cc1OC | 67.7%
O=C(Nc1n[nH]c2nc(-c3ccco3)ccc12)C1CC1 | 0.82%
Nc1nccc(-c2c(-c3ccc(F)cc3)ncn2C2CCC(O)CC2)n1 (stereo not drawn) | -1.2%
C/C(Nc1ccc(S(N)(=O)=O)cc1)=C1/C(=O)Nc2ccccc21 | -0.72%
O=C1NC(=O)C(c2cccc(Cl)c2)=C1Nc1ccc(Cl)c(C(=O)O)c1 | 2.75%
O=C(Nc1n[nH]c2cc(-c3cc(F)ccc3F)ccc12)C1CC1 | 3.61%
COc1ccc2cc(-c3c(-c4ccncc4)nc(-c4ccc(S(C)(=O)=O)cc4C)n3C)ccc2c1 | 4.49%
Fc1ccc(-c2ncn(C3CCNCC3)c2-c2ccnc(Oc3ccc(F)c(F)c3)n2)cc1 | 2.6%
CCc1ccc(Oc2nccc(-c3c(-c4ccc(F)cc4)ncn3C3CCNCC3)n2)cc1 | 6.93%
CCC(=O)Nc1ccc(C)c(-c2ccc(C(=O)NCC3CC3)cc2)c1 | 4.61%

Molecular target: T1, Dual specificity protein kinase TTK (Homo sapiens) (UniProt P33981)
T1 sequence (whole entry): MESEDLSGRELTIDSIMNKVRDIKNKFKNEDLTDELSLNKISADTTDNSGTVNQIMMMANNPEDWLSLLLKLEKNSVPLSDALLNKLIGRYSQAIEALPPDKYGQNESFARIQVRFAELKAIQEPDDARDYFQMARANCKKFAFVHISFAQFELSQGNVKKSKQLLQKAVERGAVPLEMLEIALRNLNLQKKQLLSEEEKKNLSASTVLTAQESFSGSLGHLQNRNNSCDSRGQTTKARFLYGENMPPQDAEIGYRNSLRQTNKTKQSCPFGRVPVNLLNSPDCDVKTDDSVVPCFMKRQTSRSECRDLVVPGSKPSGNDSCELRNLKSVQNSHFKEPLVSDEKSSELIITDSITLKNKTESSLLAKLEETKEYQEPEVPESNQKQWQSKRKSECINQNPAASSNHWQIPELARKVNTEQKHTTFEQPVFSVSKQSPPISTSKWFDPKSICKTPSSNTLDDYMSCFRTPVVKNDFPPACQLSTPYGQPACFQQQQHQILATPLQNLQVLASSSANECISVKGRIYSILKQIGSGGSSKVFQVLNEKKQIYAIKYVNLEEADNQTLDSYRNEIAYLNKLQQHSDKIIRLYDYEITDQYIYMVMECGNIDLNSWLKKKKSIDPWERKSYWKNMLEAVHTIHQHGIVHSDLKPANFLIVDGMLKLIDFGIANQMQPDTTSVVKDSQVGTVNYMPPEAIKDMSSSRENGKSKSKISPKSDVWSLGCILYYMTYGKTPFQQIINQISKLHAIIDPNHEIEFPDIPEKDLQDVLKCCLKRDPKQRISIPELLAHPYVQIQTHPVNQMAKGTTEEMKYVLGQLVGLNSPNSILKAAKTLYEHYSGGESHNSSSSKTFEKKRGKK
Conditions: at 0.1 µM

SMILES | inhibition
NC(=O)c1ccc(Oc2nccc(-c3c(-c4ccc(F)cc4)ncn3C3CCNCC3)n2)cc1 | 8.68%
COc1ccc(-c2ccc3c(NC(=O)C4CC4)n[nH]c3n2)cc1 | 5.12%
Cc1ccc(C(=O)NC2CCC2)cc1-c1ccc(C(=O)NCC2CC2)cc1 | 4.58%
CN(c1ccc(NC(=O)Nc2c(Cl)cccc2Cl)cc1)c1ccnc(Nc2cccc(CS(C)(=O)=O)c2)n1 | 3.9%
O=C(Nc1ccc(Oc2ccc3[nH]c(NC(=O)c4ccccc4)nc3c2)cc1)Nc1cc(C(F)(F)F)ccc1F | 5.51%
Clc1ccc(CNc2nccc(-c3cnn4ncccc34)n2)cc1 | 0.13%
NC(=O)c1cc(-c2ccc(F)cc2)cc(-c2ccncc2)c1N | 11.9%
NS(=O)(=O)c1ccc(Nc2cc(-c3ccc(O)c(F)c3)n[nH]2)cc1 | -2.03%
CCc1nccc2c1nc(-c1nonc1N)n2CC | 3.28%
Fc1ccc(-c2ncn(C3CCNCC3)c2-c2ccnc(Oc3ccc4c(c3)OCO4)n2)cc1 | 7.25%
CS(=O)(=O)CCNCc1cc(-c2cc3c(Nc4ccc(OCc5cccc(F)c5)c(Cl)c4)ncnc3s2)cs1 | 9.23%
CCc1cccc(CC)c1/C=C/c1cncc(C(=O)NC)c1 | 3.43%
COc1ccc(C2=C(N3CCc4ccccc43)C(=O)NC2=O)cc1 | 9.59%
COc1cccc(/C=N/Nc2ncnc3c2cnn3-c2cccc(OC)c2)c1 | 7.19%
N#Cc1ccc(Oc2nccc(-c3c(-c4ccc(F)cc4)ncn3C3CCNCC3)n2)cc1 | 8.02%
O=C(Nc1n[nH]c2cc(-c3ccccc3)ccc12)C1CC1 | 5.95%
FC(F)(F)c1cccc(Nc2nccc(-c3cnn4nc(-c5ccccc5)ccc34)n2)c1 | 3.1%

SMILES | inhibition
COC(=O)Nc1nc2ccc(Sc3ccc(NC(=O)Nc4cc(C(F)(F)F)ccc4F)cc3)cc2[nH]1 | 1.23%
NC(=O)c1cc(-c2ccncc2)cc(-c2ccccc2)c1N | 8.7%
Fc1ccc(-c2ncn(CCCN3CCOCC3)c2-c2ccncc2)cc1 | 5.04%
O=C1Nc2ccccc2/C1=C/Nc1ccc(-n2cncn2)cc1 | 22.4%
CS(=O)(=O)CCNCc1ccc(-c2ccc3ncnc(Nc4ccc(OCc5ccccc5)c(Br)c4)c3c2)o1 | 11.1%
O=C(Nc1n[nH]c2nc(-c3ccc(O)cc3)c(Br)cc12)C1CC1 | 10.2%
CCN(CC)Cc1ccc(Nc2nccc(-c3cnn4ncccc34)n2)cc1 | 12.4%
COc1cc2ncn(-c3cc(OCc4ccccc4C(F)(F)F)c(C(C)=O)s3)c2cc1OC | 6.18%
O=C(Nc1n[nH]c2nc(-c3ccco3)ccc12)C1CC1 | 1.09%
Nc1nccc(-c2c(-c3ccc(F)cc3)ncn2C2CCC(O)CC2)n1 (stereo not drawn) | -4.27%
C/C(Nc1ccc(S(N)(=O)=O)cc1)=C1/C(=O)Nc2ccccc21 | 8.06%
O=C1NC(=O)C(c2cccc(Cl)c2)=C1Nc1ccc(Cl)c(C(=O)O)c1 | 5.47%
O=C(Nc1n[nH]c2cc(-c3cc(F)ccc3F)ccc12)C1CC1 | 8.84%
COc1ccc2cc(-c3c(-c4ccncc4)nc(-c4ccc(S(C)(=O)=O)cc4C)n3C)ccc2c1 | 11.5%
Fc1ccc(-c2ncn(C3CCNCC3)c2-c2ccnc(Oc3ccc(F)c(F)c3)n2)cc1 | 10.3%
CCc1ccc(Oc2nccc(-c3c(-c4ccc(F)cc4)ncn3C3CCNCC3)n2)cc1 | 5.58%
CCC(=O)Nc1ccc(C)c(-c2ccc(C(=O)NCC3CC3)cc2)c1 | 8.14%
